CD11b adhes inh = CD11b/CD18-fibrinogen binding inhibition | inhibition, % at 10 µM | P05107+P11215 | 93,000 compounds, 0.54% hits | K562 CD11b/CD18 adhesion to fibrinogen, ATPlite luminescence; Mn2+ added to activate the integrin;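 active = primary inhibition of 50% or more at 10 µM, then 40% or more on retest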
Target sequence (P05107 whole entry, looked up, other chains not shown): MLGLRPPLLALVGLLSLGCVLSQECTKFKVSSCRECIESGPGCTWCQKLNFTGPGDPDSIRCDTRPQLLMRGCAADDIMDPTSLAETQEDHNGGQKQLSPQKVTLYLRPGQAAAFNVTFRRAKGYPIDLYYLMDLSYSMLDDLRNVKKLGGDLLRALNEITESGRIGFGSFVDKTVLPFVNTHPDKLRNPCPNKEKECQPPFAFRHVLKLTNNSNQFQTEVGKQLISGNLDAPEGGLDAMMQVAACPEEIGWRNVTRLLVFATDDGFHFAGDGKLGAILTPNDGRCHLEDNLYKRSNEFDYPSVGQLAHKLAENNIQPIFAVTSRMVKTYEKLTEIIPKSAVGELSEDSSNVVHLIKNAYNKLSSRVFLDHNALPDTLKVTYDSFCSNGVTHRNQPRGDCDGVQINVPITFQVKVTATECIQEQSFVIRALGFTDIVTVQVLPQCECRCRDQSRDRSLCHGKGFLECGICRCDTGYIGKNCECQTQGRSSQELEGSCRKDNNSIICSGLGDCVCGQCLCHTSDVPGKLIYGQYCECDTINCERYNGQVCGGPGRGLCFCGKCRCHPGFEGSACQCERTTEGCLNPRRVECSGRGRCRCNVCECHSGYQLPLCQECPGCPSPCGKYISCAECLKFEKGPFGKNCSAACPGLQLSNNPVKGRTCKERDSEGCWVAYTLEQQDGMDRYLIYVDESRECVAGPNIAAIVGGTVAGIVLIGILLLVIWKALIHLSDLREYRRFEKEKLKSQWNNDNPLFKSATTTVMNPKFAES
Mac1 fbg enh = increases human CD11b/CD18 adhesion to fibrinogen. activation, % at 10 µM. 93,000 compounds, 0.07% hits. P05107+P11215. K562 CD11b/CD18 adhesion to fibrinogen, ATPlite luminescence. AID 1499;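 active = 10 µM primary screen giving 50% or more activity, confirmed by 40% or more on retest at that dose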
CYP2C19 inh = human CYP2C19 inhibition. inhibition, % at 5 µM. CYP2C19 Supersomes, luciferin-H EGE luminescence, 30 min. AID 778. 96,000 compounds, 21% hits. P33261;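 active = CYP2C19 inhibition above a set limit at 5 µM in the primary screen, cut at about 50% in these data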
CYP2C9 act = CYP2C9 (human) activation | AID 1024 | 96,000 compounds, 1.4% hits | P11712 | recombinant CYP2C9, luciferin-H conversion, luminescence; active compounds read high; factor 1 = untreated enzyme, 0 = blocked | activation factor at 5 µM;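 active = activation factor of 2 or more for CYP2C9 at a 5 µM dose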
CYP2C19 act = activators of human cytochrome P450 2C19. P33261. recombinant CYP2C19, luciferin-H EGE luminescence; active compounds read high; 0 = fully inhibited enzyme, 1 = untreated enzyme. activation factor at 5 µM. 96,000 tested, under 10 active. AID 1025;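 active = activation factor of at least 2 at 5 µM in the primary screen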
CYP2C9 inhib = inhibitors of human CYP2C9; 96,000 compounds, 20% hits; inhibition, % at 5 µM; CYP2C9 Supersomes, luciferin-H conversion, luminescence;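 active = blocking of liver enzyme CYP2C9 beyond about 50% at 5 µM, limit read from the data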
Numbers stand for hits; i = inactive; nt = no result given. Only some compounds are listed: those with a hit (about 28% of all), similar ones and a draw of the others.

SMILES	CD11b adhes inh	Mac1 fbg enh	CYP2C19 inh	CYP2C9 act	CYP2C19 act	CYP2C9 inhib
CC(C)c1c(C#N)c(N)nc(SCC(=O)c2cc3ccccc3oc2=O)c1C#N	nt	nt	i	i	i	92
Cn1c(SCC2CCCCC2)nnc1-c1ccncc1	i	i	100	i	i	87
COc1ccc(NC(=O)CN2CCN(CC(=O)Nc3ccccc3Cl)CC2)cc1Cl	nt	nt	91.3	i	i	57.1
COC(=O)c1c(NS(=O)(=O)Cc2ccccc2)sc2c1CCCC2	i	i	93	i	i	96
Cn1cnnc1SCC(=O)c1cc2ccccc2oc1=O	i	i	i	i	i	i
CSc1cc(-c2ccc(Cl)cc2)c(C(=O)NC(C)C)s1	nt	nt	69	i	i	i
COc1ccc(CNc2nc3c(c(C(F)(F)F)n2)CCCCC3)cc1	i	i	i	i	i	53.1
Cc1csc2nc(CNS(=O)(=O)c3ccc4c(c3)OCCO4)cn12	i	i	64	i	i	i
C/C(=N\N=C(/N)SC1CC(=O)N(c2ccccc2)C1=O)c1cccs1 (stereo unspecified)	i	i	i	i	i	56
Cc1ccc(-c2nn(-c3ccccc3)cc2/C=C(\C#N)c2cccc(C#N)c2)o1	i	i	i	i	i	63.9
CC(C)c1nc(SCC(=O)c2ccccc2)c2c(=O)n(C)c(=O)n(C)c2n1	i	i	i	i	i	i
CCC1(C)CC(CCNS(=O)(=O)c2ccc(C)cc2)(c2ccc(C)cc2)CCO1 (stereo unspecified)	nt	nt	69	i	i	53
CCOc1ccc(N(CC(=O)NCc2ccco2)S(=O)(=O)c2ccc(OC)c(OC)c2)cc1	i	i	98	i	i	62
COc1ccc(/C=C/C(=O)c2ccc(O)cc2)cc1COc1ccc(F)cc1	i	i	i	i	i	i
CCOC(=O)c1nn(-c2ccccc2)c2nc(Nc3ccccc3)cc(=O)n12	i	i	i	i	i	i
Cc1ccc(C(C)C)c(OCc2nnc(SCC(=O)Nc3ncc(C)s3)n2C)c1	i	i	i	i	i	i
CCOC(=O)Cn1c(=O)oc2cc(S(=O)(=O)N3CCCc4ccccc43)ccc21	i	i	77	i	i	77
COc1ccc2c(c1)[nH]c1c(=O)n(CCN3CCCC3)cnc12	i	i	i	i	i	i
Fc1ccc(-c2noc(C3CCN(Cc4cccnc4)CC3)n2)cc1	i	i	i	i	i	i
Cc1ccc(NC(=O)c2ccc(CSc3nnc(C)s3)cc2)c(C)c1	nt	nt	i	i	i	i
Cc1cccc(CN(C)CCc2ccccn2)c1	i	i	i	i	i	i
CCOC(=O)n1c(=O)n(Cc2c(Cl)cccc2Cl)c2ccccc21	nt	nt	60.6	i	i	i
O=C(NCCN1CCCC1)C1CC(=O)N(C2CCCCC2)C1 (stereo unspecified)	i	i	i	i	i	i
Oc1ccc(Cl)cc1-c1cc(-c2ccccc2)n[nH]1	i	i	51	i	i	i
CCOc1ccccc1NC(=O)Cn1nnc(-c2ccc(OCC)c(OCC)c2)n1	i	i	89	i	i	85
SMILES	CD11b adhes inh	Mac1 fbg enh	CYP2C19 inh	CYP2C9 act	CYP2C19 act	CYP2C9 inhib
Cc1cc2n(n1)C(c1ccc3c(c1)OCO3)Nc1c(C)cccc1-2 (stereo unspecified)	i	i	98.5	i	i	92.2
COc1ccc(C(=O)OCC(=O)c2ccccc2)cc1S(=O)(=O)N1CCOCC1	i	i	77.7	i	i	55.7
CCCOc1cccc(C(=O)Nc2cc(NC(=O)c3ccco3)ccc2OC)c1	i	i	71	i	i	i
O=C(CCC1N=C2c3ccccc3N=C(SCc3ccc(Cl)cc3)N2C1=O)NCc1ccco1 (stereo unspecified)	i	i	i	i	i	77
COc1ccccc1NC(=O)c1ccccc1NS(=O)(=O)N1CCCC1	i	i	i	i	i	i
CCC(CC)C(=O)NCc1ccccc1Cl	i	i	i	i	i	67
CCCn1c(=O)[nH]c2ccccc21	i	i	i	i	i	i
CCOc1ccc(C2c3cc(OC)c(OC)cc3CC(=O)N2c2ccc(OC)cc2)cc1 (stereo unspecified)	i	i	i	i	i	i
CCCSc1nnc(C(C)C)n1N	i	i	i	i	i	i
CC(=O)/C(=N\Nc1ccc(C)cc1)N1CCOCC1	i	i	80.0	i	i	i
COc1cc(C2C(C#N)=C(N)OC3=C2C(=O)CC(C)(C)C3)ccc1OC(=O)N1CCOCC1 (stereo unspecified)	i	i	i	i	i	54
COc1ccc(CCNc2oc(COc3ccccc3F)nc2C#N)cc1	i	i	94	i	i	97
COC(=O)CN1C2(C#N)CCCCC2CC2CCCCC21C#N (stereo unspecified)	i	i	i	i	i	i
COC(=O)C1=C(C)NC(=O)CC1c1ccc(C(=O)OC)cc1 (stereo unspecified)	i	i	i	i	i	i
COC(=O)[C@H](Cc1ccccc1)NC(=O)NCC1CCCO1 (stereo partly specified)	i	i	i	i	i	i
CCN(CC)CCCNS(=O)(=O)c1ccc(OC)cc1	i	i	i	i	i	i
O=S(=O)(NCCSc1nnnn1-c1ccccc1)c1cccs1	i	i	99	i	i	i
CCOc1ccc(C2/C(=C(/O)c3ccc(Cl)cc3)C(=O)C(=O)N2CCCN(C)C)cc1OC (stereo unspecified)	i	i	i	i	i	i
CCOC(=O)C1CCCN(C(=O)CSc2nccn2C)C1 (stereo unspecified)	i	i	55.3	i	i	i
COc1ccccc1NC(=O)N1CCc2[nH]c3ccc(F)cc3c2C1	i	i	67	i	i	i
CS(=O)(=O)N(CC(=O)N1CCOCC1)Cc1ccc(Cl)cc1	i	i	56.2	i	i	i
CCC(C)NC(=O)/C=C1\Sc2ccccc2NC1=O (stereo unspecified)	i	i	nt	nt	nt	nt
Cc1ccc(S(=O)(=O)NCCSc2nnnn2-c2ccc(C(N)=O)cc2)cc1	i	i	i	i	i	i
CS(=O)(=O)Nc1nnc(SCC(=O)Nc2cccc([N+](=O)[O-])c2)s1	i	i	nt	nt	nt	nt

Source: PubChem BioAssay (Sanford-Burnham Center for Chemical Genomics)
